Laboratory results taken from PubChem BioAssay AID504832 (National Center for Advancing Translational Sciences (NCATS), 2011).
Out of some 310,000 compounds screened, about 18,000 (5.8%) were called active. A call without a number means that no potency is given here. Not shown: some 22% with an inconclusive outcome. This excerpt belongs to a sample that is enriched for actives. A number with no mark means an inactive call. Calls follow the shape of the dose curve; as a rule, active = well fitted inhibition curve with a large enough effect; inconclusive = small, poorly fitted or top-dose-only effect, or another doubt; inactive = no such curve, though single readings can be large or run the other way.

Assay: Primary qHTS for delayed death inhibitors of the malarial parasite plastid, 48 hour incubation
Details: P. falciparum luciferase growth in erythrocytes; series mostly up to 28.7 µM
Method in brief: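 Erythrocytes infected with P. falciparum carrying an integrated firefly luciferase reporter (2% hematocrit, 0.1% parasitemia final) were exposed to compounds in RPMI 1640 with 0.5% Albumax at 37 C, 5% CO2. Growth inhibition was scored as reduced luminescence.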
Potency is read from the fitted curve at half-maximal effect.

Structure (SMILES)	Potency	activity change, negative = inhibition
CCOc1ccc(S(=O)(=O)NCCC(=O)NCC2CCCO2)cc1 (centres undefined)	inactive	–
CS(=O)(=O)Nc1ccc(C2=NN(S(C)(=O)=O)C(c3cccs3)C2)cc1 (centres undefined)	inactive	–
COc1ccc(C(=O)NCc2nnc(SCC(=O)NC3=NCCS3)n2C)cc1	inactive	–
O=[N+]([O-])c1ccc(N(CCO)Cc2ccccc2)c([N+](=O)[O-])c1	4.65 µM (active)	–
C/C(=N\NC(N)=S)c1cccnc1	inactive	–
CCOc1ccc(N(CC)S(=O)(=O)c2cccc3nsnc23)cc1	inactive	–
NC(=O)NC(=O)C(OC(=O)CCNS(=O)(=O)c1ccccc1)c1ccccc1 (centres undefined)	inactive	–
O=C(c1ccccc1)N1N=C(c2ccccc2O)CC1c1ccc(Br)cc1 (centres undefined)	3.7 µM (active)	–
COc1cc(-c2c(-c3ccc4c(c3)OCO4)noc2C)ccc1F	inactive	–
COc1ccccc1C(=O)NCCC(=O)NC(C)CCc1ccccc1 (centres undefined)	inactive	–
COc1ccc2c3c(c(=O)oc2c1)C1O[C@](CCCCN2C(=O)c4ccccc4C2=O)(Cc2c1ccc1ccccc21)O3	–	44.1% [at 5.75 µM]
Nc1nc(Nc2ccccc2)nc(NCCO)c1[N+](=O)[O-]	inactive	–
Cn1ncc2c(N3CCCCC3)nc(NCCCO)nc21	inactive	–
COc1ccc(CCN(Cc2cc3cccc(C)c3[nH]c2=O)C(=O)N2CCCC2)cc1OC	8.28 µM (active)	–
CSCc1nnc(NC(=O)c2ccc(S(=O)(=O)N3CCCCC3C)cc2)o1 (centres undefined)	inactive	–
O=S(=O)(NCCS(=O)(=O)N1CCN(c2ccccc2)CC1)c1ccc(F)cc1	inactive	–
Cc1ncoc1C(=O)NCCC(c1ccccc1)c1ccccc1	inactive	–
Cc1ccc(S(=O)(=O)N2CCCC(C(=O)N3CCN(C)CC3)C2)cc1 (centres undefined)	inactive	–
CCc1nnc(NC(=O)C2CCN(C(=O)c3ccccc3C)CC2)s1	inactive	–
CCOC(=O)CSc1nnc(NC(=O)C2CC(=O)N(c3ccc(F)cc3)C2)s1 (centres undefined)	inactive	–
COc1ccccc1N1CCN(C(=O)c2c(-c3c(Cl)cccc3Cl)noc2C)CC1	10.4 µM (active)	–
COC(=O)c1ccc(COC(=O)c2cnc(Cl)c(Cl)c2)cc1	inactive	–
COc1ccc2c(c1)c1nc3n(c(=O)c1n2CC(=O)Nc1ccccc1)CCS3	inactive	–
COc1ccc(C(=O)NC(C)CCc2ccccc2)c(OC)c1 (centres undefined)	–	-23.8% [at 0.00184 µM]
Cc1ccc2nnn(Cc3cccc(C(C)(C)C)c3O)c2c1	11.7 µM (active)	–
CCOC(=O)N1CCN(Cc2nc(N)nc(Nc3ccc(C)cc3)n2)CC1	inactive	–
Cc1cccc(OCCC(=O)OCc2csc(CC(=O)Nc3ccccc3C)n2)c1	inactive	–
